Compounds with a hit are over-represented: about 18% of the library has one in this group of screens.
KAT2A inh – qHTS Assay for Inhibitors of GCN5L2 | Histone acetyltransferase KAT2A (Homo sapiens), Q92830 | GCN5L2 HAT assay, ThioGlo1 CoA-SH fluorescence | Potency, µM (titrated, usually from 58.9 µM), inactives show top-dose activity change, negative = inhibition, usual class: inhibitors | 0.21% of 390,000 active | AID 504327, 2011
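Preincubate 20nM GCN5L2 with compound 15 min, RT → add 50uM ThioGlo1 + 75uM H3(1-25) + 70uM acetyl-CoA → read fluorescence 0 and 20 min. Primary qHTS; fluorescent artifacts likely.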
PLK1 PBD inh – qHTS for Inhibitors of PLK1-PDB (polo-like kinase 1 - polo-box domain): Primary Screen. 2.8% of 360,000 active. Serine/threonine-protein kinase PLK1 (Homo sapiens), P53350. Plk1 PBD binding of FITC phosphopeptide, fluorescence polarization. Potency, µM, inactives show max response, negative = inhibition, usual class: inhibitors; also: series mostly up to about 57 µM; nearly all actives have a fitted effect of over 65% in size
TDP1 cell CPT – qHTS for Inhibitors of human tyrosyl-DNA phosphodiesterase 1 (TDP1): qHTS in cells in presence of CPT. chicken DT40 Tdp1-/-;hTDP1 cells + 20 nM CPT, ATP luminescence, 48 h. Potency, µM (highest dose often 46.2 µM), inactives show at the highest dose activity change, negative = growth inhibition, hits mostly inhibitors. 12% of 420,000 active; also: nearly all actives have a fitted effect of over 55% in size
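Chicken DT40 Tdp1-/- cells complemented with human TDP1, 400 cells/well, exposed to compounds plus 20 nM camptothecin for at least 48 h at 37 C; viability read as ATP content by CellTiter-Glo luminescence.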
TDP1 block – qHTS Assay for Inhibitors of Tyrosyl-DNA Phosphodiesterase (TDP1); Tyrosyl-DNA phosphodiesterase 1 (Homo sapiens), Q9NUW8; recombinant TDP1, AlphaScreen DNA substrate cleavage; Potency, µM (top dose mostly 130 µM), without a hit: at the highest dose activity change, negative = inhibition, usual class: inhibitors; 0.28% of 350,000 active; also: nearly all actives have a fitted effect of over 40% in size
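Compounds were preincubated with Tdp1 (1 nM final) for 15 min at room temperature before substrate (15 nM final) started a 5 min reaction; beads (10 ug/ml final) were then added for 10 min before AlphaScreen detection.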
VDR inhibitor – Inhibitors of the vitamin D receptor (VDR): qHTS; 0.93% of 400,000 active; VDR-SRC2-3 peptide fluorescence polarization, 2 h; Potency, µM, inactives show max response, negative = inhibition, most hits filed as inhibitors; Vitamin D3 receptor (Homo sapiens), P11473; AID 504847, 2011
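After 23 nl compound addition and a short centrifugation, plates sat for 2 hours at ambient temperature; polarization of fluorescence then indicated loss of VDR binding to peptide SRC2-3.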
DT40 TDP1 no CPT – qHTS for Inhibitors of human tyrosyl-DNA phosphodiesterase 1 (TDP1): qHTS in cells in absence of CPT | DT40 Tdp1-/- hTDP1 cells, no CPT, ATP luminescence, 48 h | Potency, µM (highest dose often 46.2 µM), for the others: at the top dose activity change, negative = growth inhibition, usual class: inhibitors | 15% of 420,000 active; also: nearly all actives have a fitted effect of over 55% in size
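Luminescent ATP content (CellTiter-Glo) served as the growth readout. Knockout chicken DT40 cells expressing human TDP1 were exposed to compounds without camptothecin for a minimum 48 hr at 37 °C.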
The depositor's hits bear a star; ? = inconclusive; . = no result given; ! = not confirmed by another sample; [ ] = remark or other dose. Calls follow the shape of the dose curve; as a rule, active = well fitted curve in the direction sought with a large enough effect; inconclusive = small, poorly fitted or top-dose-only effect, or another doubt; inactive = no such curve, though single readings can be large; an effect the other way counts as inactive or inconclusive. % is scaled to controls: 0 for no effect and ±100 for the full control effect; potency is read from the fitted curve at half-maximal effect.

SMILES	KAT2A inh	PLK1 PBD inh	TDP1 cell CPT	TDP1 block	VDR inhibitor	DT40 TDP1 no CPT
CCC(C)CCN1CCN=C1Nc1ccccc1 (stereo unspecified)	-3%	-7%	0%	-4%	-5%	-4%
Cc1ccc(Nc2ncnc3c2cnn3-c2ccccc2)c(C)c1	-9%	.	.	2%	4%	.
COc1c(-c2ccc(O)c(O)c2)oc2cc(O)cc(O)c2c1=O	-14%	-7%	10µM*!	-11%	-7%	9.2µM*!
Cn1c(=O)c([N+](=O)[O-])c(NCc2ccc3c(c2)OCO3)c2ccccc21	-7%	-1%	3%	4%	-17%	-23%
Cc1cc(C(=O)c2ccc(Cl)cc2)c(NC(=O)CCl)s1	-5%	-16%	8.2µM*	5%	-15%	7.3µM*
Cc1ccc(C(=O)N/C(=C/c2ccc(F)cc2)C(=O)NCc2ccncc2)cc1	0%	-5%	13%	-2%	-10%	4%
CNC(=O)c1c(NC(=O)c2ccc(S(=O)(=O)N3CCCc4ccccc43)cc2)sc2c1CCN(C)C2	4%	7%	23µM*	.	?	13µM*
O=P1(O)Oc2c(-c3ccccc3)cc3ccccc3c2-c2c(c(-c3ccccc3)cc3ccccc23)O1	.	.	.	9%	?	.
CC(C)CNC(=O)c1cccc(NC(=O)c2ccc3c(c2)C(=O)N(C)C3=O)c1	-3%	1%	-9%	.	-18%	-15%
COc1ccc2nc(/C=N/NC(=O)[C@@H]3CCCN3C(=O)OC(C)(C)C)ccc2c1	-6%	0%	0%	.	-2%	?
O=C(COC(=O)C1CC2C=CC1C2)NCc1ccco1 (stereo unspecified)	-25%	?	-25%	28µM*	-6%	-25%
COc1ccc(CN2CCC[C@]3(N[C@H](c4ccc(OC)cc4)[C@@H]4C(=O)N(C)C(=O)[C@@H]43)C2=O)cc1	.	-8%	7%	.	.	4%
Cc1cccc(NC(=S)N(CCCN2CCOCC2)Cc2cn(C)c3ccccc23)c1	-7%	5%	18µM*	3%	-13%	?
CCC(=O)N1CCc2cc(CNS(=O)(=O)c3cc(OC)ccc3OC)ccc21	0%	.	-1%	8%	-3%	-1%
O=C(CCS(=O)(=O)c1cc(Br)cc2c1N(C(=O)C1CC1)CC2)NCc1ccc(Cl)cc1	1%	.	?	0%[12.3 µM]	-11%	?
O=C(c1ccc(-c2ccc([N+](=O)[O-])cc2)o1)N1CCCCCCC1	-13%	24µM*	12µM*	11%	35µM*	10µM*
CN(Cc1cn(Cc2ccc(F)cc2)nn1)C1CN(Cc2cn(Cc3ccc(F)cc3)nn2)S(=O)(=O)C1 (stereo unspecified)	.	-3%	-26%	.	.	-22%
Cc1ccc(OCCN2CCC2(C)C(=O)Nc2ccc3c(c2)OCCO3)cc1 (stereo unspecified)	.	-3%	-98%	.	.	18µM*
COc1ccccc1CNc1ncnc2cc(Cl)ccc12	-7%	-11%	?	0%	-2%	?
O=C(C1CCN(S(=O)(=O)c2cccc3cccnc23)CC1)N1CCCCC1	-4%	-4%	1%	1%	18%	-18%
COc1ccc2oc(C(=O)OC(C)C(=O)N3C(C)CCCC3C)c(C)c2c1 (stereo unspecified)	-5%	-2%	?	0%	12%	21µM*
Cc1ccc2nc(Cl)c3nnnn3c2c1	-1%	15µM*	1.8µM*	8%	?	2.6µM*
Cc1ccc2ncccc2c1N	-7%	-12%	-15%	3%	-7%	-18%
COc1cccc(CNc2ccc([N+](=O)[O-])cc2C)c1	-8%	-7%	?	4%	-13%	18µM*
